From PubChem
USP17 inh – human USP17-like deubiquitinase inhibition. A8MUK1. purified USP17, Ub-rhodamine cleavage fluorescence, 3 h. inhibition, % at 50 µM. hit rate 6.5% among 47,000. AID 1645855
USP30 inh – blocks human USP30 ubiquitin-rhodamine cleavage | Q70CQ3 | purified USP30, Ub-rhodamine cleavage fluorescence | inhibition, % at 25 µM | hit rate 5.3% among 47,000 | AID 1645860
USP28 inh – human USP28 deubiquitinase inhibition. hit rate 3% among 47,000. Q96RU2. purified USP28, Ub-rhodamine cleavage fluorescence, 30 min. AID 1645857. inhibition, % at 25 µM
OTUD3 inh – blocks human OTUD3 ubiquitin-rhodamine cleavage; hit rate 0.7% among 47,000; inhibition, % at 25 µM; purified OTUD3, Ub-rhodamine fluorescence, 2 h
A number is an active result; . = inactive; / = no result shown. Only some compounds are listed: those with a hit (about 11% of all), similar ones and a draw of the others. Cut-off read from the data, not from the text of the source: active = inhibition above about 30%; inactive = the rest.

SMILES	USP17 inh	USP30 inh	USP28 inh	OTUD3 inh
CCCNC(=O)c1cc(-c2ccc(C)cc2)n(C2CCS(=O)(=O)C2)n1 (stereo not drawn)	.	.	.	.
COc1cccc(-c2nc(C(N)=O)c3[nH]c(=O)n(-c4cccc(Cl)c4)c3n2)c1OC	51	.	.	.
O=C(Nc1cc(C(F)(F)F)ccc1Cl)c1ccc2ncsc2c1	.	.	.	.
Cc1nc(SCc2ccccc2C)c2oc3ccccc3c2n1	60.2	/	/	.
O=C(c1c2c(NCc3cccnc3)ncnc2n2ccccc12)N1CCCC1	.	.	.	.
O=c1[nH]c(-c2ccccn2)nc2c1CCN(Cc1cnn(-c3ccccc3)c1)C2	55.3	.	.	.
COc1ccc(-n2c(-c3ccccc3)cn3c(-c4ccccc4)c(-c4ccccc4)nc23)cc1	55	59	.	.
O=C(Nc1ccccc1C(=O)OCc1cc(=O)n2ccsc2n1)c1ccc(F)cc1	.	.	.	.
Cc1ccc(-c2cc(N3CCN(S(C)(=O)=O)CC3)ncn2)cc1	47	47	.	.
COc1ccc(C2C3=C(CC(c4ccco4)CC3=O)Nc3ccccc3N2C(=O)C(F)(F)F)cc1 (stereo not drawn)	.	.	.	.
COc1ccc(NS(=O)(=O)c2cc(-c3cnc(C4CC4)o3)ccc2C)cc1OC	.	.	.	.
Cc1csc(-c2cc(S(=O)(=O)Nc3cccc(F)c3)c(C)n2C)n1	.	.	.	.
CCCCCC(=O)N1c2ccccc2NC2=C(C(=O)CC(c3ccco3)C2)C1c1cc(OC)c(OC)c(OC)c1 (stereo not drawn)	34	.	.	.
CC1CC(C)CN(c2ncc3c(n2)CC(C)(C)CC3=O)C1 (stereo not drawn)	.	.	.	.
O=S1(=O)[C@@H]2CCN(c3ncccn3)CC[C@@H]2CN1Cc1ccc(Cl)cc1	.	.	.	.
CCOc1ccc(-n2c(C)c(C)c3c2ncn2nc(-c4ccccn4)nc32)cc1	.	.	.	.
COc1ccc(S(=O)(=O)N2CCCCCC2)cc1C(=O)Nc1ccc2[nH]c(=O)[nH]c2c1	30	50	47	.
CCOC(=O)c1ccc(OCC2c3cc(OC)c(OC)cc3CCN2C(=O)C(C)Oc2ccccc2)cc1 (stereo not drawn)	32	.	.	.
COc1ccc(Cn2c(CO)cnc2SCC(=O)Nc2cccc(C)c2)cc1	.	.	.	.
Cn1cc(NC(=O)Nc2cccc(C(F)(F)F)c2)c2ccccc2c1=O	98	78	61	88
COc1ccc(C(=O)Nc2ccc(C)c(N3CCCC3=O)c2)cc1	.	.	.	.
N#Cc1ccc(-c2nc(-c3cn(Cc4cccc(F)c4)nn3)no2)cc1	36	.	.	.
CCNc1oc(-c2ccc(S(=O)(=O)N3CCCCC3)cc2)nc1C#N	63	.	.	.
COc1cccc(NC(=O)c2cc(-c3ccccc3)n[nH]2)c1	.	.	.	.
NS(=O)(=O)c1cc(C(=O)OCC(=O)NC2CCCc3ccccc32)ccc1Cl (stereo not drawn)	55	32	.	.
SMILES	USP17 inh	USP30 inh	USP28 inh	OTUD3 inh
Cc1ccc(NC(=O)COc2ccc3oc4c(c3c2)CCCC4)cc1	.	37.6	.	.
CN(C(=O)Cn1c(=O)n(-c2ccc(Cl)cc2)c(=O)c2c3c(sc21)CCCC3)C1CCCCC1	40.6	31.7	.	.
O=C(Nc1nc(-c2ccccc2)ns1)c1ccc(F)cc1	.	.	.	.
COC[C@H]1CCCN1C(=O)CC[C@H]1CNC(=O)[C@@H]2[C@@H](CCN2C2CCCCC2)N1C	.	.	.	.
CC1CCN(Cc2nc3c(c(=O)n(C)c(=O)n3C)n2Cc2cccc(Cl)c2)CC1	.	.	.	.
Cn1cccc1C(=O)Nc1cnn(-c2ncc(N3CCCCC3)cn2)c1	.	.	.	.
O=C(CCn1c(=O)c2ccccc2n(Cc2ccccc2F)c1=O)NCc1ccco1	.	.	.	.
O=C(C1CCCCC1)N1CCCC(c2nn(CCOc3ccccc3)c3nccnc23)C1 (stereo not drawn)	31	33	.	.
O=C(C1CC1)N1CCc2cc(S(=O)(=O)NCC3COc4ccccc4O3)ccc21 (stereo not drawn)	.	.	.	.
O=C(Cn1ccc2ccn(Cc3ccccc3)c2c1=O)NC1CCCC1	39	.	.	.
COCCN1C(=O)CC[C@]2(C(=O)NC3CCCC3)CCCC[C@@H]12	.	.	.	.
Cn1nc(C(=O)N2CCC(c3ccccc3)C2)c2c1-c1ccsc1CC2 (stereo not drawn)	46	32	.	.
Cc1cc(NCCC(=O)Nc2ccc(F)cc2)n2nc(-c3cccnc3)nc2n1	.	.	.	.
CC(=O)N1CCc2cc(S(=O)(=O)NCc3ccc(C)cc3)ccc21	57	.	.	.
COc1cccc(OCCCn2c(CN(C)C(=O)c3ccco3)nc3ccccc32)c1	.	.	.	.
O=C(NC1CCCCC1)c1cc2c(cn1)[nH]c1ccccc12	.	.	59	.
CCn1ncc(-c2csc(N)n2)c1C	.	.	.	.
COc1ccc(C(=O)Nc2ccc(C(=O)OCc3cc(=O)n4ccsc4n3)cc2)cc1	38	/	/	.
CCOC(=O)c1ccc(NC(=O)Cn2cnc3c(nnn3-c3cccc(Cl)c3)c2=O)cc1	33	.	.	.
CC(=O)Nc1ccc(NC(=O)C2CCC(CNS(=O)(=O)c3ccc(F)cc3)CC2)cc1 (stereo not drawn)	.	31	.	.
CC(C)Cc1cc(-c2nnc3sc(-c4ccco4)nn23)n[nH]1	73	.	39	41
O=S(=O)(c1cccc2cccnc12)N1CCCC1c1ccc(F)cc1 (stereo not drawn)	.	.	.	.
COCCN1CCS(=O)(=O)c2c(Cl)c(F)nc(Oc3ccccc3F)c21	49.5	.	.	.
Oc1ccc(-c2nc3cnccn3c2NCc2ccc3c(c2)OCO3)cc1	.	.	.	.
CC(C)c1ccc(NC(=O)C2C3C=CC4(O3)C2C(=O)N(CCCN2CCC(Cc3ccccc3)CC2)C4C(=O)NC2CCCCC2)cc1 (stereo not drawn)	.	36	.	.
SMILES	USP17 inh	USP30 inh	USP28 inh	OTUD3 inh
CC(C)NC(=O)Cn1ccn2nc(-c3ccc(Cl)cc3)cc2c1=O	82	47	.	.
O=C(CN1C(=O)c2ccccc2S1(=O)=O)Nc1c(F)cccc1F	.	.	.	.
Cc1sc(NC(=O)CN2CCc3ccccc3C2)nc1-c1ccc2c(c1)CCN2C(=O)C1CCCCC1	54	.	.	.
Cc1cc(-c2noc(COc3cccc(C)c3C)n2)c2ccccc2n1	.	.	.	.
Cc1cccc(-n2nc(C)c3c2NC(=O)CC3C(=O)c2cc3ccccc3o2)c1 (stereo not drawn)	70	.	.	.
COc1ccc(NC(=O)CSc2nccn2C2CCCCC2)cc1	.	.	.	.
COc1ccc(-n2nc(C)c3c2NC(=O)CC3C(=O)c2ccc3c(c2)OCO3)cc1 (stereo not drawn)	.	39	.	.
Cc1cc2cc(CNc3ncnc4c3nnn4C)ccc2[nH]1	49	.	.	.
COc1ccc(NC(=O)c2nc3ccccc3nc2N2CCN(C)CC2)cc1Cl	.	.	.	.
